In PubChem BioAssay (NCI):
Several values for one entry are separate records, joined by “and”; a condition that tells them apart may be missing. Equal values may be shown once. About 83,000 compounds went through this panel and 20% of them were active in at least one assay; those are over-represented in the sample as a whole.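 48-hour exposure, single concentration, 96-well plates; percent growth endpoint where 0 means no net growth. Active: below 10.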 A number with no mark means an inactive call. Activity calls are given as the source filed them.

Test system: HL-60(TB) leukemia
Experiment: NCI-60 one-dose screen, 48 h (100 = growth as untreated, 0 = no growth, -100 = all killed)
Details: 10 µM unless noted

| Structure (SMILES) | growth |
| --- | --- |
| COc1ccc(OC)c(Nc2nc(-c3c(C)nc4sccn34)cs2)c1 | 67.9% |
| CO[C@H](C(=O)[C@@H](O)[C@@H](C)O)[C@@H]1Cc2cc3cc(OC4CC(OC5CC(O)C(O)C(C)O5)C(O)C(C)O4)c(C)c(O)c3c(O)c2C(=O)[C@H]1OC1CC(OC2CC(OC3CC(C)(O)C(O)C(C)O3)C(O)C(C)O2)C(O)C(C)O1 (stereo not given in full) | 3.88% (active) |
| O=S(=O)(Nc1cc(Br)c(O)c2ccccc12)c1ccc(F)cc1 | -26.9% (active) |
| N=C(N)c1ccc(-c2ccc(/C=C/c3ccccc3)s2)cc1 | -39.5% (active) |
| Cc1c2c(cn1Cc1ccccc1)CCc1cn[nH]c1-2 | 90.6% |
| COC(=O)/C(CCC=C(C)C)=C1\[C@@H](OC(C)=O)C[C@@]2(C)[C@H]1C[C@@H](O)[C@H]1[C@@]3(C)CC[C@H](NC(=O)c4cnccn4)[C@@H](C)[C@@H]3CC[C@@]12C | 99.5% |
| O=C1/C(=C/c2ccc(F)cc2)COc2ccc(O)c(O)c21 | -17% (active) |
| CCN(CC)CCCC(C)N=c1cc(Nc2cc(=NC(C)CCCN(CC)CC)c3cc(OC)ccc3o2)oc2ccc(OC)cc12 (stereo not given) | -65.3% (active) |
| COC1(OC)N=C(N)C2(C#N)C3(C(=O)Nc4ccccc43)C12C#N (stereo not given) | 72.5% |
| CN(C)c1ccc(/C=C\C(=O)c2ccccc2)cc1 | 76.6% and 81.7% and 75.5% |
| COc1cccc(-c2nc3sccn3c2-c2ccnc(NCCCNS(=O)(=O)c3ccccc3)n2)c1 | 39.9% |
| CC(C)(C)NCCC(O)c1cc2c(Cl)cc(Cl)cc2c2cc(C(F)(F)F)ccc12 (stereo not given) | -60.9% (active) |
| Fc1cc2c(cc1Cl)N(c1ncnc3ccc(-c4cnc5[nH]ncc5c4)cc13)CC2 | 66.5% |
| CC1(C)Cc2c(sc3ncn4nc(-c5ccc(O)cc5)nc4c23)CO1 | 62.1% |
| CCCCCCCCCCCCCCCCCCOP(=O)([O-])OC1CC[N+](C)(C)CC1 | -22.6% (active) and -37.1% (active) |
| Cn1cc(-c2csc(-c3cn(CCCN4CCCCC4)c4ccc(Br)cc34)n2)c2cccnc21 | 0.828% (active) |
| Cc1ccc(-c2nc3ccccn3c2/C=C2/C(=O)Nc3cc(Cl)ccc32)cc1 | 50.3% |
| O=C1CSC(c2ccccc2Cl)N1c1nnc(Cn2nnc3ccccc32)o1 (stereo not given) | 84.4% |
| NC(=O)c1ccc[n+]([C@@H]2O[C@H](COP(=O)([O-])OP(=O)(O)OC[C@H]3O[C@@H](n4cnc5c(N)ncnc54)[C@H](O)[C@@H]3O)[C@@H](O)[C@H]2O)c1 | 109% |
| CCCCCCCCCCCCCCCC(N)c1ccccc1 (stereo not given) | -14.3% (active) |
| COc1ccc(COC(C)=O)cc1 | 112% |
| COc1ccc2c(c1)C(=O)/C(=C/c1ccc([N+](=O)[O-])o1)O2 | -42.3% (active) |
| CC[C@@H](C(=O)[C@@H](C)[C@@H](O)[C@H](C)[C@@H]1O[C@@H]([C@@H](CC)C(=O)NCCc2ccc(F)cc2)CC[C@@H]1C)C1O[C@]2(C=CC(=O)[C@]3(CC[C@@](C)([C@H]4CC[C@](O)(CC)[C@H](C)O4)O3)O2)[C@H](C)C[C@@H]1C (stereo not given in full) | 6.93% (active) |
| O=C(CSc1nc2ccc([N+](=O)[O-])cc2[nH]1)Nc1ccc(F)cc1 | 71.6% |
| COc1cc2c(c(OC)c1OC)CCC(c1cccc(C(=O)Nc3cccc(Cl)c3)c1)O2 (stereo not given) | 82.7% |
| COc1ccc2nc(NCCCNCCO)c3sc4ccc(F)cc4c(=O)c3c2c1 | 25% |
| COc1cc(N2C(=O)[C@H](O)C2c2ccc(SC)cc2)cc(OC)c1OC (stereo not given in full) | -41% (active) |

| Structure (SMILES) | growth |
| --- | --- |
| O=c1oc2ccccc2cc1C1=NN=C(SCc2ccccc2)SC1 | 102% |
| COc1cc2c(cc1OC)N(CCO)C1=C(C(=O)OC1)C2c1ccc(Cl)c(Cl)c1 (stereo not given) | 93.4% |
| C[C@H](CCC(=O)O)[C@H]1CC[C@H]2[C@@H]3CC[C@@H]4/C(=C\c5ccco5)C(=O)/C(=C\c5ccco5)C[C@]4(C)[C@H]3CC[C@]12C | 29.9% |
| Nc1cc(N)c(S(=O)(=O)O)cc1N=Nc1cc([N+](=O)[O-])ccc1O | 92.5% |
| Cc1cc(Nc2ccc(C)c(Cl)c2)n2nc(C(F)(F)F)nc2n1 | 100% |
| Cc1ccccc1COc1ccc(-c2onc(C)c2-c2ccc(Cl)cc2)cc1 | 17.7% |
| NCCCCCC(=O)O | 114% and 92.6% and 77.6% |
| COc1ccc(CN2c3ccccc3Sc3ccccc32)cc1O | 21.1% |
| O=C(/C=C\c1ccc(Cl)c(Cl)c1)c1ccccc1 | 59.3% and 99.9% |
| O=C(c1ccncc1)c1c(Cc2ccccc2)ccc2ccccc12 | 88.1% |
| CC#CC#Cc1cccc(=O)o1 | 18.1% |
| CCOc1cc(Br)c(C(C)NC(=O)c2cccc(OC)c2)cc1OCC (stereo not given) | 45.7% |
| CS(=O)(=O)c1ccc(-c2nc3cc(Cl)ccc3n2CC(=O)NO)cc1 | 91.9% |
| CN(C)CCn1c(=O)c2c3cc4c(cc3n(CCN(C)C)c2c2ccc(Cl)cc21)OCO4 | 19.5% |
| CCc1n(Cc2ccc3ccccc3c2)cc[n+]1Cc1ccc2ccccc2c1 | -54% (active) |
| COc1ccc2c(c1)C(C)Cc1c(N(C)C)ncnc1N2C (stereo not given) | -4.85% (active) |
| N#C/C(=N\Nc1ccc(Cl)cc1)C(=O)C1CC1 | 62.8% |
| Cc1ccc2nc(C)c(-c3nnc(SCc4ccc(C#N)cc4)o3)n2c1 | 111% |
| C/C(=N\O)C1(O)CCCCC1 | 83.6% |
| CC(c1ccccn1)C(C)(O)C(C)c1ccccn1 (stereo not given) | 69.8% |
| COc1cc2cc(COc3nccc(-c4ccc(Cl)cc4)n3)c(=O)[nH]c2cc1OC | 70.2% |
| CCOC(=O)N1CCN(CCCCl)CC1 | 85.6% |
| CC(C)NC1CCC(Nc2ccnc3cc(Cl)ccc23)CC1 (stereo not given) | 57.9% |
| O=S(=O)(Nc1ccc(Cl)cc1)c1ccc(-c2cnc(C3CC3)o2)cc1 | -36.7% (active) |
| FC(F)(F)c1cccc(Nc2nc3ccccc3nc2Nc2cccc(C(F)(F)F)c2)c1 | -48.9% (active) |
| COc1ccc2c(c1)C(=O)c1c-2c(OCCN(C)C)nc2cc(OC)ccc12 | 27.2% |
| CCOC(=O)NCCc1nc2c([nH]1)c(=O)n(C)c(=O)n2C | 124% |

| Structure (SMILES) | growth |
| --- | --- |
| FC(F)(F)c1cc(CNc2ncc(Br)c(Cl)n2)cc(C(F)(F)F)c1 | 101% |
| O=C(C(=O)N1CCOCC1)c1cn(CCCn2cc(C(=O)C(=O)N3CCOCC3)c3ccccc32)c2ccccc12 | 91.9% |
| O=C(Cn1c(=O)ccn(CCCCCCCCOc2ccc(Br)cc2)c1=O)Nc1ccc(Oc2ccc(Cl)cc2)cc1 | 48.7% |
| CCN(CC)c1ccc2c(cc1=O)[C@@H](NC(C)=O)CCc1cc(OC)c(OC)c(OC)c1-2 | -56.8% (active) |
| C[C@@H]1[C@H]2[C@H](C=C3[C@@H]4CC[C@H]5Cc6nc7c(nc6C[C@]5(C)[C@H]4C[C@@H](O)[C@@]32C)C[C@@H]2CC[C@H]3C4=C[C@@H]5O[C@@]6(CC[C@](C)(CO)O6)[C@@H](C)[C@@]5(O)[C@@]4(C)[C@H](O)C[C@@H]3[C@@]2(C)C7)O[C@]12CCC(C)(C)O2 | 4.6% (active) |
| Cc1ccc(-c2nc(N3CCNCC3)c3oc(-c4ccccc4)nc3n2)cc1 | -66.6% (active) |
| O=C(Nc1nc(-c2ccccc2Cl)cs1)c1cc(-c2ccccc2)nc2ccc(Cl)cc12 | -3.8% (active) |
| C=CCSc1n[nH]c(-c2cccs2)n1 | 111% |
| COC(=O)c1c2c(c(C)[n+]([O-])c1C)C(=O)C=C(NCc1ccc(F)cc1)C2=O | -29.4% (active) |
| NNC(=O)c1ccc(C(=O)NN)cc1 | 124% |
| Nc1nonc1-c1nc2ccccc2n1Cc1ccc(F)cc1 | 21.5% |
| COc1ccc(-c2nn(-c3cccc(Cl)c3)cc2C=C(C#N)C#N)cc1 | -36.7% (active) |
| Cn1c(-c2c(N)n(Cc3ccc(C(F)(F)F)cc3)c3nc(C#N)c(C#N)nc23)nc2ccccc21 | -54.6% (active) |
| CS(=O)(=O)Nc1ccc(Nc2c3ccccc3nc3cc([N+](=O)[O-])ccc23)cc1 | -8.01% (active) |
| COc1ccc(C2CC(c3cccc(OC)c3)=NN2C(=O)c2cc(OC)c(OC)c(OC)c2)cc1 (stereo not given) | -44.1% (active) |
| CCN(CC)CCCNc1nc(C)cc(Nc2ccc3nc(C)cc(N)c3c2)n1 | 106% |
| CS(=O)CC(=N\O)/C(CS(C)=O)=N\O (stereo not given) | 101% |
| O=C(Nc1ccccc1)Oc1c(Cl)c(Cl)c(Cl)c(Cl)c1Cl | 86.8% and 92.2% |
| CN1CCN(CCOc2cc(OC3CCOCC3)c3c(Nc4c(Cl)ccc5c4OCO5)ncnc3c2)CC1 | 101% |
| COc1cc(NC(C)CCCN)c2nccc(C)c2c1OC (stereo not given) | -3.41% (active) |
| COc1ccc(/C=C\c2nc3ccccc3s2)cc1OP(=O)(O)O | -1.37% (active) |
| N#CC1(Nc2ccc3c4c(cccc24)CC3)CCCCC1 | 72.2% |
| CC(C)(C)c1cnc(CSc2cnc(NC(=O)C3CCNCC3)s2)o1 | -40.4% (active) |
| CNC(C)[C@H]1CCC2C3CCC4C[C@@H](N(C)C(=O)c5ccccc5)CC[C@]4(C)C3CC[C@@]21C (stereo not given in full) | 14.9% |
| Cn1c(/C=C(\C#N)c2ccccc2)nc2c(N3CCOCC3)nc(Cl)nc21 | -33% (active) |
| CC1=Nc2cnc(Nc3ccc(OCCN4CCCC4)cc3)nc2Nc2ccccc21 | 76.4% |
